# Results published in ChEMBL document CHEMBL4888484, “Replenishing the malaria drug discovery pipeline: Screening and hit evaluation of the MMV Hit Generation Library 1 (HGL1) against asexual blood stage Plasmodium falciparum ,using a nano luciferase reporter read-out” (2022).
# Hit rate of the full screen: of about 150,000 compounds, about 540 (0.36%) showed an effect of 50% or more. This excerpt belongs to a sample that is enriched for strong results.
# System: Plasmodium falciparum
# Assay: Primary screen in NF54 nanoGlo assay, in single point, at 2uM, 72h; a lower Z score goes with more inhibition
# Type: functional, Erythrocyte
# Conditions: timepoint 72 hour
SMILES,% Inhibition,Z score
COCC1(CNC(=O)CNC(C)=O)CCCC1,-5%,0.85
Cc1cc(NC(=O)c2ccccc2C(=O)c2ccc(Cl)cc2)ccc1N1CCCC1=O,-10%,1.56
COc1ccccc1-c1cn[nH]c1-c1ccc(OCc2cc(C)ccc2C)cc1O,0%,0
CC[C@@H](C(=O)Nc1cc(C)nn1-c1nc2c(c(=O)[nH]1)CCC2)c1ccccc1,17%,-3.37
c1ccc(-c2cn3c(n2)c(-c2ccc4ccccc4n2)cc2ccccc23)cc1,76%,-4.16
Cc1ccc2c(NC(=O)NCC3(CO)CCC3)cccc2n1,-9%,1.22
C[C@H](O)CN1CCN(Cc2cn3ccccc3c2C#N)CC1,-13%,2.38
Cn1c(CN2CCN(c3ccnc4ccccc34)CC2)cc(=O)n(C)c1=O,17%,-2.24
CN(C)c1ccccc1NC(=O)Cn1ccc(=O)[nH]c1=O,-5%,0.92
Cc1nsc2ncc(C(=O)N3CCC(C)CC3)c(N3CCC(C(=O)Nc4cc(F)ccc4F)CC3)c12,60%,-4.06
CC[C@H](Oc1ccccc1C)c1nnc(C2(c3ccccc3)CC2)o1,-15%,1.76
c1ccc2c(N3CCCC3)nc(N3CCN(C4CCCCC4)CC3)nc2c1,-5%,0.7
O=C(NCCCOCC(F)(F)F)NC1CCCC2OCCC12 (centres undefined),-14%,1.44
C[C@@H](C(=O)Nc1nccs1)N1CCCC1,-4%,0.56
COc1ccnc(NCCCNc2nccc(OC)n2)n1,-4%,0.53
Nc1ncc(C(=O)N2CCC3(CCCCCC3)C2)s1,97%,-17.77
Cc1n[nH]c(C)c1CCCN(C)C(=O)c1cn2cccnc2n1,4%,-0.72
O=S(=O)(c1cccnc1)N1CC[C@H](Oc2ccncc2Cl)C1,-6%,1.14
C1=Cn2nc(/C=C/c3c[nH]c4ccccc34)nc2-c2ccccc2O1,-30%,3.55
NC(=O)C1CCN(CCC(=O)N2CCc3cc4ccc3[C@@H]2c2cccc(c2)OCCCNC(=O)c2cc(ccc2O)O4)CC1,92%,-17.59
c1ccn2cc(Cc3nc(C4CC4)cs3)nc2c1,5%,-0.54
CCc1onc(C)c1NCc1cnc(C(C)(C)C)s1,34%,0.74
